Sampled rows, rich in hits. Any-hit rate of the full collection: about 0.86%.
HIV TAR-Tat – HIV-1 TAR-Tat binding disruption; HIV-1 TAR RNA, Tat peptide displacement FRET; hits give high values; z-score (concentration not given with the values); hit rate 0.6% among 100,000; AID 1259389; active = z-score of 3 or more in at least 2 runs
CDC25B-CDK2 inh – human CDC25B-CDK2/CyclinA binding inhibition | P30305+P24941 | HTRF CDC25B-CDK2/CyclinA binding, anti-His/anti-Flag; hits give high values | z-score (no concentration beside the values) | hit rate 0.72% among 94,000; in the data active = z-score above about 3.2
Hits are given with their value.

What do the screens show for `CCOc1ccc(CN(CCc2ccc3c(c2)OCO3)Cc2cccnc2)cc1`?
HIV TAR-Tat: inactive; CDC25B-CDK2 inh: 16

What do the screens show for `CCOC(=O)c1c(C)oc2nc(C)nc(Nc3ccccc3OCC)c12`?
HIV TAR-Tat: inactive

Results for COc1ccc(NS(=O)(=O)c2ccc(NS(=O)(=O)c3ccc(Cl)cc3)cc2)cc1 ?
HIV TAR-Tat: inactive; CDC25B-CDK2 inh: inactive

How did O=C(O)c1cc(-c2cc(C(=O)O)c3ccccc3n2)nc2ccccc12 do in these assays?
HIV TAR-Tat: inactive; CDC25B-CDK2 inh: inactive

How did N#CC1=C2SCN(Cc3ccco3)CN2C(=O)CC1c1ccc(Br)cc1 (centres undefined) do in these assays?
HIV TAR-Tat: inactive; CDC25B-CDK2 inh: inactive

How did N#CC1=C2SCN(c3cccc(Cl)c3)CN2C(=O)CC1c1cccc(F)c1 (centres undefined) do in these assays?
HIV TAR-Tat: inactive; CDC25B-CDK2 inh: 8.39

How did Oc1ccc2ncccc2c1C(Nc1ccccn1)c1ccc(Cl)cc1 (centres undefined) do in these assays?
HIV TAR-Tat: inactive; CDC25B-CDK2 inh: inactive

What do the screens show for `Cc1cc(C)c2oc(-c3ccc(C)c(N)c3)nc2c1`?
HIV TAR-Tat: inactive; CDC25B-CDK2 inh: inactive

How did C=CCN(C(=O)CSc1nncn2c1cc1occc12)c1ccccc1 do in these assays?
HIV TAR-Tat: inactive

How did O=C(O)CCC(=O)NCC(=O)c1ccc(F)cc1 do in these assays?
CDC25B-CDK2 inh: inactive

How did COc1cc(-c2nc3sccn3c2Nc2ccc(OC)c(OC)c2)ccc1O do in these assays?
HIV TAR-Tat: inactive; CDC25B-CDK2 inh: inactive

Results for COc1ccccc1C1CC(=O)N2CN(C3CCCCC3)CSC2=C1C#N (centres undefined) ?
HIV TAR-Tat: inactive; CDC25B-CDK2 inh: inactive

Results for O=C(CSc1ccc([N+](=O)[O-])cc1Cl)NCc1ccccc1 ?
CDC25B-CDK2 inh: 15

How did O=c1cc(CSc2ncn[nH]2)[nH]c2ccccc12 do in these assays?
HIV TAR-Tat: inactive

What do the screens show for `Cc1[nH]c2ccccc2c1C(=O)CSc1nnc(-c2ccco2)n1-c1ccccc1`?
HIV TAR-Tat: inactive; CDC25B-CDK2 inh: inactive

What do the screens show for `Cc1ccc(CNC(=O)Cn2nc(C)c3nn(-c4ccc(Cl)cc4)c(-n4cccc4)c3c2=O)o1`?
HIV TAR-Tat: inactive

How did CCc1ccc(-c2cc(C)no2)cc1S(=O)(=O)Nc1ccc(C)c(F)c1 do in these assays?
HIV TAR-Tat: inactive

What do the screens show for `CCOC(=O)C1CCN(c2cc(NCCCN(C)C)c3c4c(onc24)-c2ccccc2C3=O)CC1`?
HIV TAR-Tat: inactive; CDC25B-CDK2 inh: inactive

Results for c1cc(CNc2ccc3c(c2)OCO3)ccn1 ?
HIV TAR-Tat: inactive; CDC25B-CDK2 inh: inactive

What do the screens show for `Cc1ccc(C2C(=O)N(C3CCCCCC3)CC(=O)N2CCc2ccccc2)cc1` (centres undefined)?
CDC25B-CDK2 inh: inactive

How did Cc1nc2ccccc2n1CCNC(=O)c1cnccn1 do in these assays?
HIV TAR-Tat: inactive

How did Oc1ccc(-c2nc(-c3cccs3)c(-c3cccs3)[nH]2)cc1 do in these assays?
HIV TAR-Tat: inactive; CDC25B-CDK2 inh: 19

How did Cc1ccc(/C(O)=C2/C(=O)C(=O)N(CC3CCCO3)C23C(=O)N(C)c2ccccc23)cc1F (centres undefined) do in these assays?
HIV TAR-Tat: 16; CDC25B-CDK2 inh: inactive

What do the screens show for `CSc1nc2c(c(Nc3cccc(O)c3)n1)CCC2`?
HIV TAR-Tat: inactive; CDC25B-CDK2 inh: inactive

What do the screens show for `CC(=O)c1ccc(NC(=S)NC(NC(=O)c2cccc(Cl)c2)C(Cl)(Cl)Cl)cc1` (centres undefined)?
CDC25B-CDK2 inh: 3.17

Results for O=C(CSc1nc2ncccc2[nH]1)N1CCCC1 ?
HIV TAR-Tat: inactive

What do the screens show for `COCCC[n+]1c(C)csc1Nc1ccc(Cl)cc1`?
CDC25B-CDK2 inh: inactive

How did O=C(CN1c2ccccc2NC2=C(C(=O)CCC2)C1c1ccco1)NC1CCCC1 (centres undefined) do in these assays?
HIV TAR-Tat: inactive

Results for COC(=O)C1=C(C(=O)OC)SC(=C2C(=S)C(C)(C)Nc3ccc(C)cc32)S1 ?
HIV TAR-Tat: inactive; CDC25B-CDK2 inh: 17.9

Results for O=C(CCc1nc2sc3c(c2c(=O)[nH]1)CCCCC3)N1CCN(c2cccc(Cl)c2)CC1 ?
HIV TAR-Tat: 28

What do the screens show for `O=C(Nc1ccc(F)cc1Cl)c1noc2c1CCc1sccc1-2`?
HIV TAR-Tat: inactive

Results for O=C1c2cccc3c(N4CCOCC4)ccc(c23)C(=O)N1c1cc(Cl)ccc1O ?
HIV TAR-Tat: inactive; CDC25B-CDK2 inh: 9.69

How did N#CC1=C2SCN(c3ccc(Br)cc3)CN2C(=O)CC1c1ccccc1F (centres undefined) do in these assays?
HIV TAR-Tat: inactive; CDC25B-CDK2 inh: 7.3

How did NNc1nc2ccccc2[nH]c1=S do in these assays?
CDC25B-CDK2 inh: 5.53

How did CC(C(=O)NCc1ccco1)n1sc2ccccc2c1=O (centres undefined) do in these assays?
HIV TAR-Tat: 3.6; CDC25B-CDK2 inh: inactive

Results for COc1cccc(-c2nc(-c3cccs3)c(-c3cccs3)[nH]2)c1 ?
CDC25B-CDK2 inh: inactive

Results for CN(CC(=O)N1CCCCCC1)S(=O)(=O)c1cccc2nsnc12 ?
CDC25B-CDK2 inh: inactive

How did Cc1cc(=O)[nH]c(-c2cccs2)n1 do in these assays?
CDC25B-CDK2 inh: inactive

What do the screens show for `CCCCN(CC)CCNS(=O)(=O)c1ccc2c(c1)NC(=O)CO2`?
HIV TAR-Tat: inactive

Results for COc1cc(C2CC(=O)N3CN(Cc4ccco4)CSC3=C2C#N)ccc1OCc1ccccc1 (centres undefined) ?
HIV TAR-Tat: inactive; CDC25B-CDK2 inh: inactive

Results for O=C(NCCN1CCc2ccccc2C1)c1cc2ccc3cccnc3c2[nH]1 ?
HIV TAR-Tat: inactive

How did O=c1[nH]cc(Cl)cc1Cl do in these assays?
CDC25B-CDK2 inh: 6.4

How did O=C1C=CC2=C3c4cc(O)c(O)cc4CC3(O)COC2=C1O (centres undefined) do in these assays?
HIV TAR-Tat: 19.6

How did COc1ccc(Oc2ccc([N+](=O)[O-])cc2-c2nc(-c3ccccn3)no2)cc1 do in these assays?
CDC25B-CDK2 inh: inactive

What do the screens show for `CCOC(=O)c1cc(C#N)c(Oc2ccccc2)nc1C(F)(F)F`?
CDC25B-CDK2 inh: 22

What do the screens show for `O=C(CSc1ccccc1)Nc1nc2ccccc2o1`?
HIV TAR-Tat: inactive

Results for CC1CN(C(=O)Nc2ccc(F)cc2)c2cc(Cl)ccc2O1 (centres undefined) ?
HIV TAR-Tat: inactive; CDC25B-CDK2 inh: inactive

What do the screens show for `Cc1[nH]n2c(=O)cc(CSc3nnnn3-c3ccccc3)nc2c1-c1ccc(Cl)cc1`?
HIV TAR-Tat: 23.5; CDC25B-CDK2 inh: inactive

How did CC(C)Cc1nc2ccccc2n1CC(=O)O do in these assays?
HIV TAR-Tat: inactive; CDC25B-CDK2 inh: inactive

How did O=c1c(O)c(-c2ccccc2)oc2cc(O)cc(O)c12 do in these assays?
HIV TAR-Tat: inactive

What do the screens show for `COc1ccc(-c2noc(CN3CCCCC3)n2)cc1OC`?
HIV TAR-Tat: inactive; CDC25B-CDK2 inh: inactive

How did COc1ccc(-c2nnc3[nH]c(=O)n(C)c(=O)c3n2)cc1OC do in these assays?
HIV TAR-Tat: 8.16; CDC25B-CDK2 inh: inactive

Results for CC1(C(=O)NC2CCCCC2)Cn2c(cc3occc32)C(=O)N1CCN1CCOCC1 (centres undefined) ?
HIV TAR-Tat: 4

How did CC1CSc2ccc(S(=O)(=O)NCCCN3CCCC3)cc2NC1=O (centres undefined) do in these assays?
HIV TAR-Tat: inactive

How did O=C(c1cnc2sc(N3CCCC3)nn2c1=O)N1CCCC1 do in these assays?
HIV TAR-Tat: inactive

What do the screens show for `CCCCN1C(=O)C(O)(CC(=O)c2ccccc2)c2ccccc21` (centres undefined)?
HIV TAR-Tat: inactive; CDC25B-CDK2 inh: 12

Results for COc1ccc(OC)c(C2CC(=O)N3CN(c4ccc(Br)cc4)CSC3=C2C#N)c1 (centres undefined) ?
HIV TAR-Tat: inactive; CDC25B-CDK2 inh: 4.52

Screening results deposited in PubChem BioAssay by Center for Chemical Genomics, University of Michigan.
